Drawing on PubChem BioAssay AID720700 (The Scripps Research Institute Molecular Screening Center, 2013), this text covers inhibition for 87 compounds.

Among all 370,000 compounds or so, about 3,100 (0.84%) were called active. This is one part of a sample in which actives are shown more often than they occur. Unmarked numbers belong to inactive results. Cut-off read from the data, not from the text of the source: active = inhibition above about 9.5%; inactive = the rest.

1-phosphatidylinositol 4,5-bisphosphate phosphodiesterase gamma-1 (Homo sapiens), sequence (P19174 whole entry, looked up): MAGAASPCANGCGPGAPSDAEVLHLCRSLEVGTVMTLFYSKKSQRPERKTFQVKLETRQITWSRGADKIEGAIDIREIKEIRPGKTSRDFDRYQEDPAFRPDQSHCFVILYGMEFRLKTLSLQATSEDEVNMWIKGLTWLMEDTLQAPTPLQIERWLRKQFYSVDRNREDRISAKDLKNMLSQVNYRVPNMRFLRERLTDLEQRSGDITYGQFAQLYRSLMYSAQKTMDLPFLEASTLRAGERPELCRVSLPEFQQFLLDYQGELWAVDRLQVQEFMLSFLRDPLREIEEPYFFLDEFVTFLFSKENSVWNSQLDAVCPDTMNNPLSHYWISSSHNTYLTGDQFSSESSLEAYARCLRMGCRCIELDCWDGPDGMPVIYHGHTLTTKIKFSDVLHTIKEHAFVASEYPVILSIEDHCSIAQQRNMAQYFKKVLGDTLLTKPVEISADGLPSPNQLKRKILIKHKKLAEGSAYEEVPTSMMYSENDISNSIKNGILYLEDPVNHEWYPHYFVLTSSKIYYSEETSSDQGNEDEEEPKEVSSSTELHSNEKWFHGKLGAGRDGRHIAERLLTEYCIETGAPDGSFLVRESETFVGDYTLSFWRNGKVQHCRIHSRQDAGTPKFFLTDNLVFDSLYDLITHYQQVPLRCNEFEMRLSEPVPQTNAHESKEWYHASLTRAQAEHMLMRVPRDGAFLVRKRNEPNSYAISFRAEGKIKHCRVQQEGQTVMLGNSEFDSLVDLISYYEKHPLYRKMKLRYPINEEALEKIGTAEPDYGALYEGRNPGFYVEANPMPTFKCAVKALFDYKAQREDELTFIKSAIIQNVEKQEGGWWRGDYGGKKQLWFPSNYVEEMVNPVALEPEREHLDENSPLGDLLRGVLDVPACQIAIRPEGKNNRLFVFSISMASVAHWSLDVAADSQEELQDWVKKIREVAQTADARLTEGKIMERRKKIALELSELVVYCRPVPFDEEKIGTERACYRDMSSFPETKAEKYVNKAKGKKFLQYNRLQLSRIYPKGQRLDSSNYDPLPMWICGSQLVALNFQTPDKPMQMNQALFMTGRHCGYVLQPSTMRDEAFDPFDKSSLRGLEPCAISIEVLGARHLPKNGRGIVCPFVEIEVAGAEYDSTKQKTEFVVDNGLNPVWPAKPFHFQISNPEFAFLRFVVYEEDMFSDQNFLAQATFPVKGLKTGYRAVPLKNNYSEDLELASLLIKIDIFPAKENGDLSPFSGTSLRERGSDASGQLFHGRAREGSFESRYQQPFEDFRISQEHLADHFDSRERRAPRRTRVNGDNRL

This assay addresses 1-phosphatidylinositol 4,5-bisphosphate phosphodiesterase gamma-1 (Homo sapiens) (UniProt P19174). As to the kind of experiment: blockers of human PLCG1 activity – biochemical, fluorescence, purified enzyme, primary screen (AID 720700). Particulars: purified PLC-gamma1, fluorogenic substrate, at 12.2 µM, active compounds read high.
As for `CC1(C)CC(=O)C=C(NCCCNC2CCCCC2)C1`, the inhibition is 2.3%.

Consider `O=c1c([N+](=O)[O-])cc(C(F)(F)F)cn1Cc1cccc(Cl)c1`, for which the inhibition was 11.6% (active).

In the case of `O=C(Nc1nc2ccc(Cl)cc2s1)c1cc(-c2ccc(Cl)cc2)nc2ccccc12`, the inhibition is 6.56%.

For `COC(=O)[C@@]12CCCCC3=C1N(CCC3)C(=O)[C@H]2CC(=O)NCc1cccc2ccccc12`, the inhibition is 3.71%.

Regarding `COc1ccc(CCNC(=O)COC(=O)Cc2ccccc2F)cc1`, the inhibition was 10.7% (active).

`COCCCNC(=O)C1CC(=O)N(c2ccc(C)cc2)C1` (configuration not stated): the inhibition was -0.12%.

`COc1cccc(Cn2cc(COC(=O)Nc3ccc(F)cc3)nn2)c1`: the inhibition is -1.49%.

Turning to `CCOC(=O)C1=C(C)NC2=C(C(=O)CC(C)(C)C2)C1c1ccc2c(c1)OCO2` (configuration not stated), the inhibition was -75.8%.

On to `Cc1cc(O)c(NC(=O)c2ccc(C)c([N+](=O)[O-])c2)cc1C`, for which the inhibition was 4.76%.

With `CC(C)Cn1cnc2c1c(=O)n(CC(=O)NN)c(=O)n2Cc1ccccc1`, the inhibition is -18.6%.

As to `CC(N=Cc1nc(-c2ccccc2)oc1O)c1ccccc1` (configuration not stated), the inhibition is 14.1% (active).

Consider `C[C@@H](NC(=O)c1ccccc1OCC(=O)Nc1ccc(I)cc1)C(=O)N(C)Cc1ccccc1`, for which the inhibition is -0.29%.

For `COC(=O)C[C@@H]1CC[C@@H]2[C@H](COc3ccc(NC(=O)c4cccc(F)c4)cc3C(=O)N2C)O1`, the inhibition was 12.8% (active).

Take `COc1ccnc(C(=O)N2CCC(Oc3cccnc3)CC2)c1`: the inhibition is 0.2%.

On to `COC(=O)[C@]12C[C@H](CC(=O)N3CCOCC3)C(=O)N(Cc3ccc(Cl)cc3Cl)C1=C[C@H](COCc1ccccc1)O[C@@H]2C`, for which the inhibition is 1.02%.

Consider `COC(=O)C1CN(Cc2cn(Cc3ccc(F)cc3)nn2)CCS(=O)(=O)N1Cc1ccc(Cl)cc1` (configuration not stated), for which the inhibition was 0.64%.

In the case of `COC(=O)[C@]1(C#N)CC(=O)N(CC2CCCCC2)[C@@H]1c1ccccc1`, the inhibition was 8.67%.

With `CCOc1ccc(CCNC(=O)COC(=O)c2c(OC)cccc2OC)cc1OCC`, the inhibition was 6.67%.

For the compound `COCCN(C(=S)Nc1cccc(Cl)c1C)C(C)c1ccco1` (configuration not stated), the inhibition is 4.95%.

Consider `C=CCN1C(C(=O)OC)CN(Cc2cn(Cc3ccccc3)nn2)CCS1(=O)=O` (configuration not stated), for which the inhibition was 2.03%.

Turning to `CCn1c(SCC(=O)N2CCCC2=O)nc2ccccc21`, the inhibition is 3.16%.

In the case of `C=CCN1C(=O)[C@@H](CC(=O)NCCCCc2ccccc2)[C@]2(C(=O)OCC)CCCCC/C=C/12`, the inhibition is -0.06%.

As for `Cc1ccc(NS(=O)(=O)c2ccc3c(c2)n(C)c(=O)c(=O)n3C)c(C)c1`, the inhibition was -0.33%.

Regarding `Cc1cccc(NC(=O)N2CCCCCC2)c1C`, the inhibition was 0.02%.

Consider `COC(=O)C1CN(Cc2ccc(F)cc2)CCS(=O)(=O)N1Cc1ccc(Cl)cc1` (configuration not stated), for which the inhibition is -0.52%.

As for `COc1ccc(N2CCN(CCNS(=O)(=O)c3ccc([N+](=O)[O-])cc3)CC2)cc1`, the inhibition is -0.14%.

Regarding `O=C(C[C@H]1C(=O)N(c2ccc(F)c(F)c2)C[C@@H]1Cc1ccccc1)Nc1ccccc1`, the inhibition was 17.8% (active).

`Cc1ccnc(SCC(=O)Nc2cccc(S(=O)(=O)N3CCOCC3)c2)n1`: the inhibition is 1.32%.

For the compound `O=C(NCCCN1CCCCC1)C1CC(=O)N(CCc2ccccc2)C1` (configuration not stated), the inhibition was 10% (active).

`O=C(c1cccc(N2CCCC2=O)c1)N1CCOCC1`: the inhibition was -4.42%.

For the compound `CCOC(=O)[C@]12CCCCC/C=C\1N(Cc1ccc(OC)cc1)C(=O)[C@H]2CC(=O)NCCCN1CCCC1=O`, the inhibition is 1.96%.

Take `CNC(=O)C[C@H]1C(=O)N(c2ccc(OC)cc2)C[C@@H]1Cc1ccccc1`: the inhibition is 1.07%.

Take `CCOc1ccc(-c2c(C)n([O-])c3c([n+]2=O)CCCC3)cc1`: the inhibition is -0.45%.

For `O=C(NCc1ccccc1)[C@H]1CCCN1C(=O)[C@H]1CCCN1C(=O)c1cc(F)cc(F)c1`, the inhibition is 0.04%.

For the compound `C=CCN(c1ccc(Cl)cc1)S(=O)(=O)c1cccc(C(=O)OCC(=O)N(C)C)c1`, the inhibition was 14% (active).

Turning to `Cc1cc(NC(=O)c2ccccc2C)no1`, the inhibition is 3.09%.

On to `Cc1cc(NC(=O)CN2C(=O)NC(CCc3ccccc3)C2=O)no1` (configuration not stated), for which the inhibition is -2.53%.

With `O=C(OC12CCCN(C1)/C(=C/c1cccnc1)C2)C1CCCC1` (configuration not stated), the inhibition is 2.54%.

Turning to `CC(C)Cn1cnc2c1c(=O)n(CC(O)c1ccccc1)c(=O)n2CC(C)C` (configuration not stated), the inhibition is 16.4% (active).

`CCOC(=O)N1CCC(C(N)=O)CC1`: the inhibition was -1.53%.

In the case of `COC(=O)c1cccc(Cn2ccc3ccc(-c4ccc5ccn(C(=O)C6CCCCC6)c5c4)cc32)c1`, the inhibition is -51.3%.

With `COc1ccc(C2CC=C(C(=O)O)C(c3ccccc3F)N2S(=O)(=O)c2ccc(C)cc2)cc1OC` (configuration not stated), the inhibition was -0.05%.

Take `Cc1ccc(C(=O)Nc2ccc(C)c(S(=O)(=O)N(C)C)c2)s1`: the inhibition was 12.1% (active).

For `C=CCSC(CC)(CC)C(N)=O`, the inhibition is 11.9% (active).

Consider `O=C(CN1CCN(c2ccc(O)cc2)CC1)Nc1ccc(-c2ccccc2)cc1`, for which the inhibition is 5.1%.

As to `CC(=O)c1cccc(OCC(=O)OCC(=O)Nc2cc(S(=O)(=O)N3CCCCC3)ccc2C)c1`, the inhibition is 1.9%.

In the case of `O=C1NC2(CCCCCC2)C(=O)N1CCS(=O)(=O)Oc1ccccc1`, the inhibition is 1.93%.

Regarding `COC(=O)[C@]12C[C@H](CC(=O)NCCc3ccccc3OC)C(=O)N(Cc3ccco3)C1=C[C@H](C(C)C)O[C@@H]2C1CC1`, the inhibition was -0.19%.

Regarding `C[C@H](C(=O)N(C)c1ccccc1)[C@@H](O)c1ccc2ccccc2c1`, the inhibition was 16.5% (active).

`CCn1c(SCC(=O)Nc2ccc(Br)cc2)nc2sc3c(c2c1=O)CCN(C)C3`: the inhibition was -70.8%.

Regarding `CC(C)CNc1cccc2c1S(=O)(=O)N(Cc1cn(Cc3ccc(Cl)cc3)nn1)Cc1ccccc1O2`, the inhibition was -48.8%.

In the case of `C=CC[C@@H](CC(=O)N[C@@H](CO)Cc1ccccc1)C(=O)N[C@H](COC(=O)[C@H](CC=C)CC(=O)OC(C)(C)C)Cc1ccccc1`, the inhibition is 0.69%.

As for `COc1ccc(C(N)c2csc(NC(=O)Nc3cccc(C(F)(F)F)c3)n2)cc1` (configuration not stated), the inhibition was 14.7% (active).

Take `Cc1ccc(C2CC(c3cccc(NS(C)(=O)=O)c3)=NN2S(C)(=O)=O)cc1` (configuration not stated): the inhibition was 2.31%.

For the compound `CCOC(=O)[C@@]12CN(C(=O)OC(C)(C)C)CC=C1N(Cc1ccc(OC)cc1)C(=O)[C@H]2CC(=O)NCc1ccc(OC)c(OC)c1`, the inhibition is 2.04%.

On to `Cc1ccc(Cn2cc(CN3[C@@H](CC(C)C)COc4ccc(Cl)cc4S3(=O)=O)nn2)cc1`, for which the inhibition is 1.86%.

As for `Cc1ccc(Cn2ccc(NC(=O)C3C4CCC(C4)C3C(=O)O)n2)cc1` (configuration not stated), the inhibition is 9.61% (active).

Consider `Cc1ccc(C(=O)C(=S)N2CCOCC2)cc1`, for which the inhibition was 0.9%.

For the compound `COc1ccc(C#CCNCc2ccc(OC)cc2OC)cc1`, the inhibition was 2.01%.

`COC(=O)c1cc(S(=O)(=O)N2CCN(C(=O)C3CCCO3)CC2)cn1C` (configuration not stated): the inhibition was 0.5%.

Regarding `O=C(NCc1cccnc1)c1cc(C2CCCCN2C(=O)CCc2ccccc2)on1` (configuration not stated), the inhibition was 12.8% (active).

Consider `O=C(CC(=O)N/N=C\c1cccc(Cl)c1Cl)NCc1ccccc1`, for which the inhibition was -0.34%.

For the compound `O=C(NC12CC3CC(CC(C3)C1)C2)N1CCCC(CO)C1` (configuration not stated), the inhibition is 11.5% (active).

For `O=C(C(=O)N1CCN(c2ccccc2)CC1)c1ccc2c(c1)OCO2`, the inhibition is -0.77%.

`CCn1c(SCC(=O)N/N=C/c2ccccc2OCC(=O)O)nnc1-c1ccc(C(C)(C)C)cc1`: the inhibition is -0.82%.

Turning to `COC(=O)N(C)C[C@@H]1OCc2cnnn2CCCC(=O)N([C@@H](C)CO)C[C@@H]1C`, the inhibition was 14.2% (active).

As to `Cc1c[nH]c2cccc(-c3ccc(Cl)cc3)c12`, the inhibition is -12%.

As to `COc1ccc(C(=O)CSc2nnc(-c3cnccn3)n2-c2ccc(C)cc2)cc1`, the inhibition is -2.8%.

Take `CCOC(=O)C1CCN(C(=O)C(C)(C)NC(=O)Nc2ccccc2Cl)CC1`: the inhibition is 0.94%.

Consider `CC(C)(C)NC(=O)C(c1cccnc1)N(C(=O)c1cnco1)c1ccc(C(C)(C)C)cc1` (configuration not stated), for which the inhibition was 0.93%.

Turning to `Cc1ccc(C(=O)NC2CCN(C(=O)N3CCOCC3)CC2)cc1`, the inhibition was 4.32%.

In the case of `COc1ccc(/C=C2\CC3(OC(C)=O)CCCN2C3)cc1` (configuration not stated), the inhibition was 0.44%.

`Cc1ccc(S(=O)(=O)N2CCCCC2)cc1NC(=O)CCNC(=O)c1ccccc1`: the inhibition is 11.6% (active).

On to `COc1ccc(CCNC2=CC(=O)CC(C)(C)C2)cc1`, for which the inhibition is 1.19%.

Consider `CCOC(=O)[C@]12CCCC=C1N(Cc1ccc(OC)cc1)C(=O)[C@@H]2CC(=O)NCc1cccs1`, for which the inhibition was 0.39%.

Take `CC1(C)CC(=O)C=C(NCCN2CCNCC2)C1`: the inhibition was 10.7% (active).

On to `Cc1ccc(C(=O)N2CCN(C(=O)N3CCOCC3)CC2)cc1`, for which the inhibition was 10.4% (active).

Take `Cc1ccc(-n2c(COc3ccccc3)nnc2SCC(=O)Nc2ccc3c(c2)OCCO3)cc1`: the inhibition is 2.55%.

Consider `CC(CCN1CCC(C(O)(c2ccccc2)c2ccccc2)CC1)Oc1ccc(Cl)cc1` (configuration not stated), for which the inhibition was 3.75%.

Take `O=C(CSc1nnc(-c2ccccn2)n1-c1ccccc1)Nc1ccc2cn[nH]c2c1`: the inhibition was 3.11%.

As to `CC1(C)CC(=O)C=C(NCCCN2CCCC2=O)C1`, the inhibition was 1.47%.

For `COc1ccccc1C(=O)N1CCNC(=O)C1CC(=O)Nc1ccc(Cl)cc1` (configuration not stated), the inhibition is 7.83%.

Regarding `O=C(/C=C/c1c(F)cccc1Cl)Nc1nn[nH]n1`, the inhibition is 12.5% (active).

Take `C=CCN1C(=O)[C@H](CC(=O)N2CCN(C(=O)OCC)CC2)[C@@]2(C(=O)OCC)CCCC=C12`: the inhibition is 0.46%.

For `O=C(CSc1nnc(-c2cccc(Cl)c2)n1Cc1ccco1)Nc1ccc(OCc2ccccc2)cc1`, the inhibition is 2.27%.

In the case of `C#CCCN([C@H](C(=O)OC)C(C)C)S(=O)(=O)c1ccc(F)cc1Br`, the inhibition is -1.82%.

In the case of `COc1cccc(N(C)C(=O)[C@@H](C)[C@@H](O)c2ccc3ccccc3c2)c1`, the inhibition is -0.17%.
